# Laboratory results as given in PubChem BioAssay AID1321 (The Scripps Research Institute Molecular Screening Center, 2008).
# Screen size: about 220,000 compounds; about 2,600 (1.2%) were called active.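 How the source made its calls: active means activation above the mean of all tested compounds plus 3 SD, set per screening run (cut at about 8.8% in these data); inactive means the rest.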 The list comes from a sample in which actives are over-represented; it also holds similar structures and randomly drawn compounds.
# Molecular target: Wee1-like protein kinase (Homo sapiens) (UniProt P30291)
# Assay: compounds stabilizing Wee1-luciferase fusion – cell-based, HeLa, Wee1K328M-luciferase, luminescence, primary screen (AID 1321);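 further: cells exposed to compound for 20 h before luminescence read; 0% = DMSO alone and 100% = MG132 at 30 µM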
# Conditions: HeLa Luc-Wee1K328M stability, at 5 µM, hits give high values, 100% = proteasome inhibitor MG132 effect
row,Compound,reporter increase
1,Cc1ccc(S(=O)(=O)/N=C(/NC(=S)Nc2c(C)n(C)n(-c3ccccc3)c2=O)c2ccccc2)cc1,-0.69% (inactive)
2,Cc1cc(C)c(C)c(S(=O)(=O)N[C@@H](C)C(=O)OC(C)C(=O)NC(N)=O)c1C (stereo partly specified),-2.95% (inactive)
3,O=C(CSc1nnc2n1CCCN2)c1ccccc1,1.24% (inactive)
4,CCOc1ccccc1C1C(C(=O)OC)=CN(C)C=C1C(=O)OC,-2.5% (inactive)
5,Cn1nc(C(F)(F)F)cc1C(=O)O,-1.44% (inactive)
6,O=C(NNC(=O)c1cc2c(s1)CCCC2)c1ccccc1,4.34% (inactive)
7,CCN(CC)CCCN=Cc1c(O)n(-c2ccc(C)cc2)c(=O)c2ccccc12,5.68% (inactive)
8,Nc1nc(Nc2ccccc2)nc(NCCO)c1[N+](=O)[O-],-3.26% (inactive)
9,CCCC(=O)N(CCc1ccccc1)Cc1nc2ccccc2c(=O)[nH]1,-2.77% (inactive)
10,O=C(CCl)Nc1cccc(CP(=O)(c2ccccc2)c2ccccc2)c1,1.71% (inactive)
11,COc1ccc(-c2nnco2)cc1OC,-2.71% (inactive)
12,Cc1ccc(NC(=S)N/N=C2/CCCc3c(C)cc(C)cc32)cc1,-2.2% (inactive)
13,O=C(Nc1ccc(F)cc1)c1cc2c(s1)CCCC2,16.5% (active)
14,Cc1ccc(Cc2cnc(NC(=O)/C(C#N)=C/c3ccc(-c4cccc([N+](=O)[O-])c4)o3)s2)cc1,-0.97% (inactive)
15,Cc1nnc(SCc2cc(=O)[nH]c(N3CCN(Cc4ccccc4)CC3)n2)s1,0.09% (inactive)
16,O=C(N/N=C/c1cccc([N+](=O)[O-])c1)c1ccncc1,2.44% (inactive)
17,Cc1cccc(NC(=O)Nc2ccc3c(c2)OCO3)n1,5.09% (inactive)
18,CN(C)S(=O)(=O)c1cccc(NC(=S)NCc2ccc3c(c2)OCO3)c1,3.85% (inactive)
19,O=c1ccnc(Nc2ccc(Cl)cc2)[nH]1,1.16% (inactive)
20,Cc1cccc(OCC(=O)Nc2ccccc2F)c1,12.9% (active)
21,CCOC(=O)N1CCN(c2c(NCCN3CCN(c4ccccc4F)CC3)c(=O)c2=O)CC1,-1.76% (inactive)
22,Cc1cc(C)c2c(n1)sc1c(=O)n(-c3ccccc3)c(=O)[nH]c12,17.8% (active)
23,CCCc1c(C(=O)O)cnn1-c1ccc(Cl)cc1,1.14% (inactive)
24,Cc1ccc(Nc2nc(N)nc(CSc3nnc(C)s3)n2)cc1,9.2% (active)

row,Compound,reporter increase
1,CCN(CC)CCNC(=O)CCCCCn1c(=O)[nH]c2cc(C(=O)OC)ccc2c1=O,-1.39% (inactive)
2,CC(CC(=O)Nc1cc(C(F)(F)F)ccc1Cl)c1ccccc1 (stereo unspecified),-1.69% (inactive)
3,CC(=O)Nc1ccc(-c2csc(NC=C3C(=O)OC(C)(C)OC3=O)n2)cc1,0.77% (inactive)
4,CN1CCN(c2cc3c(cc2F)c(=O)c(C(=O)O)cn3CCF)CC1,-0.92% (inactive)
5,Cc1ccc(NC(=S)NC(=O)c2ccc(-c3ccccc3)cc2)c(C)c1,1.11% (inactive)
6,OCCN1CCN(C(=S)c2ccc(-c3ccccc3)cc2)CC1,-3.59% (inactive)
7,COc1ccc(N2CCN(c3ccc([N+](=O)[O-])nc3)CC2)cc1,2.25% (inactive)
8,Nc1cccc(S(=O)(=O)Nc2ccc(SC(F)F)cc2)c1,-0.8% (inactive)
9,CCN(CC)CCOc1ccc2c(c1)C(=NNC(=O)c1ccccn1)c1cc(OCCN(CC)CC)ccc1-2,13% (active)
10,CN(C)C(=O)c1nc2ccc(Cl)cn2c1CNCc1cccc(OC(F)(F)F)c1,0.21% (inactive)
11,O=C(CSc1nnc(-c2cccs2)n1Cc1ccccc1)N1CCc2ccccc2C1,9.02% (active)
12,Cc1ccc(F)cc1NC(=O)N1CCCN(c2ccc(C(F)(F)F)cn2)CC1,-2.91% (inactive)
13,NC1=NC(=O)C(Cc2cccc(Cl)c2)S1 (stereo unspecified),-3.99% (inactive)
14,COCC1CCCN(Cc2nc(-c3ccc4c(c3)OCO4)no2)C1 (stereo unspecified),9.73% (active)
15,CCNc1nc(Oc2ccc(C(=O)OC)cc2)nc(N2CCOCC2)n1,1.78% (inactive)
16,Cc1cccc(C2C3=C(CCCC3=O)N=C3c4ccccc4C(=O)C32)c1 (stereo unspecified),2.45% (inactive)
17,Cc1cc(CO)nn1-c1ccc([N+](=O)[O-])cc1,-1.77% (inactive)
18,CC(=O)NCc1ccc(S(=O)(=O)NC2CCN(Cc3ccccc3)CC2)cc1,0.4% (inactive)
19,CC1CCN(Cc2nc(-c3ccc(Cl)cc3)no2)CC1,8.97% (active)
20,O=C(O)c1cccnc1Sc1ncnc2sc3c(c12)CCC3,-1.76% (inactive)
21,CC(C)c1csc(CN2CCC(CO)(Cc3ccccc3)CC2)n1,11.4% (active)
22,Cc1cc(C)c2c(-n3cccc3)c(NC(=O)OCc3ccccc3)sc2n1,-2.38% (inactive)
23,Cc1nnc2n1N=C(c1ccc3c(c1)NC(=O)CO3)CS2,-1.74% (inactive)
24,COc1ccc(CC(=O)n2nc(-c3cccnc3)nc2N)cc1,9.39% (active)

row,Compound,reporter increase
1,CC(C)CCNC(=O)C1CCC(CNc2c(N3CCC(C)CC3)c(=O)c2=O)CC1 (stereo unspecified),-0.83% (inactive)
2,O=C(O)C#Cc1cccc2ccccc12,6.16% (inactive)
3,Oc1ccc(-c2nnc(Nc3ccccc3)c3ccccc23)cc1,-2.97% (inactive)
4,COc1ccc(C(=O)NCC(=O)N/N=C/c2ccc([N+](=O)[O-])o2)cc1OC,-1.47% (inactive)
5,Cc1[nH]c2ccccc2c1SCC(=O)Nc1nccs1,-4.02% (inactive)
6,COc1cc(OC)cc(/C(N)=N/O)c1,5.93% (inactive)
7,S=C(NNC(=S)NC1CC2C=CC1C2)NC1CC2C=CC1C2 (stereo unspecified),-1.36% (inactive)
8,CCC(=O)Nc1c(S(=O)(=O)c2ccccc2)c2nc3ccccc3nc2n1Cc1ccccc1,-1.34% (inactive)
9,COC(=O)c1sc(SC)c(S(=O)(=O)C(C)C)c1N/N=C(\C#N)S(=O)(=O)c1ccccn1,2.36% (inactive)
10,Cc1ccc2nc(C)c3c(c2c1)N(c1ccccc1)CC3,2.22% (inactive)
11,CCCC1CCC(=NNC(=S)NCCc2ccccc2)CC1 (stereo unspecified),-0.9% (inactive)
12,O=[N+]([O-])c1ccc(N2CCSCC2)cc1O,1.05% (inactive)
13,O=C(/C=C/Sc1ncn[nH]1)c1ccc(Cl)cc1,9.14% (active)
14,CC(=O)Nc1ccc(-c2csc(NC(=O)Nc3ccccc3)n2)cc1,16.9% (active)
15,COc1cc2[nH]c(=S)n(Cc3ccc(F)cc3)c(=O)c2cc1OC,12.6% (active)
16,CC(=O)Nc1ccc(S(=O)(=O)NC(C)C(=O)OCC(=O)NC2CCCC2)cc1 (stereo unspecified),11.2% (active)
17,CCOC(=O)c1ccc(NC(=O)Cn2cnc3cc(C)c(C)cc32)cc1,-1.24% (inactive)
18,O=C(N/N=C/c1ccco1)c1ccc(C(=O)N/N=C/c2ccco2)o1,-0.09% (inactive)
19,S=c1[nH]nc(-c2ccncc2)n1/N=C/c1ccccc1Cl,-0.32% (inactive)
20,Cc1cccc(N(C)C(=O)c2cc3c(=O)[nH]c4ccc(C)cc4c3s2)c1,0.97% (inactive)
21,c1ccc(-n2ncc3c(N4CCCC4)ncnc32)cc1,5.02% (inactive)
22,Cc1ccc2c(Cl)c(C(=O)NCCCn3ccnc3)sc2c1,18.1% (active)
23,NC(=S)N/N=C/c1coc2cc(Cl)ccc2c1=O,7.29% (inactive)
24,Cc1nnc(CN(C)Cc2cn[nH]c2-c2ccc(-c3ccccc3)cc2)o1,10.8% (active)

row,Compound,reporter increase
1,CC(C)(C)c1ccc(/C=C/C(=O)NC2CCS(=O)(=O)C2)cc1 (stereo unspecified),2.93% (inactive)
2,CCOc1ccc(C2NC(=S)NC3=C2CCc2ccccc23)cc1 (stereo unspecified),3.12% (inactive)
3,COc1ccc(-c2noc(-c3ccc(C)cc3)n2)cc1,-0.18% (inactive)
4,CC1CC(NC(=O)/C(C#N)=C/c2ccc[nH]2)CC(C)(C)C1 (stereo unspecified),1.3% (inactive)
5,CCC(C)Cn1c(O)cc2nn(-c3nc4ccccc4s3)c(=O)c-2c1C (stereo unspecified),-4.96% (inactive)
6,O=C(NC(=O)c1cc(OCC(F)(F)F)ccc1OCC(F)(F)F)Nc1ccccc1,-0.42% (inactive)
7,CCOc1cc(C2C(C(=O)OC)=CN(C3CCCC3)C=C2C(=O)OC)cc(Br)c1O,14.3% (active)
8,CCOc1ccc2nc(Nc3nc4ccc(NC(C)=O)cc4s3)sc2c1,1.97% (inactive)
9,CCC1CCc2c(sc(NC(C)=O)c2C#N)C1 (stereo unspecified),1.63% (inactive)
10,COc1ccc(F)cc1S(=O)(=O)N1CCCCC1,2.94% (inactive)
11,CCOC(=O)c1sc2nc(SC)nc(-c3ccccc3)c2c1N,0.82% (inactive)
12,Cc1nnsc1C(=O)NCc1c(F)cccc1Cl,-2.45% (inactive)
13,O=C(NNc1ccccc1Cl)C(O)(c1cccc(C(F)(F)F)c1)c1cccc(C(F)(F)F)c1,16.5% (active)
14,O=S(=O)(/N=C(/Nc1ccccn1)c1ccccc1)c1ccc(Cl)cc1,-2.13% (inactive)
15,CN(CCN1CCOCC1)Cc1nc(-c2ccc3c(c2)OCO3)no1,1.41% (inactive)
16,COc1ccc(N2CCN(C(c3cc4ccc(C)cc4[nH]c3=O)c3nnnn3C3CCCC3)CC2)cc1 (stereo unspecified),0.68% (inactive)
17,Cc1ccc(C)c(NC(=S)NNC(=O)c2csc(C)c2)c1,1.58% (inactive)
18,O=C(CCc1ccccc1)NNc1ccc(F)cc1,1.37% (inactive)
19,COc1ccc(NC(=S)NCCNC(C)=O)cc1,0.16% (inactive)
20,Nc1ccccc1SC(C[N+](=O)[O-])c1ccccc1 (stereo unspecified),-0.08% (inactive)
21,CCc1ccccc1NC(=O)CSc1nnc(CCNC(=O)OC(C)(C)C)o1,5.87% (inactive)
22,COc1ccc(NC(=O)/C(Cl)=C(/Cl)S(=O)Cc2ccc(C)cc2)cn1 (stereo unspecified),11% (active)
23,COc1ccccc1NC(=O)c1c(Br)cnn1C,3.35% (inactive)
24,CCCCOc1ccc(CON(C(C)=O)C(C)=O)cc1Cl,-0.35% (inactive)
